Tau FP inhib = qHTS for Inhibitors of Tau Fibril Formation, Fluorescence Polarization; Microtubule-associated protein tau (Homo sapiens), P10636; K18 P301L tau heparin fibrillization, Alexa594 FP, 6 h; Potency, µM (series often up to 57.7 µM), for the others: top-dose activity, negative = inhibition, actives largely listed as inhibitors; actives 0.39% (n = 280,000); active = well fitted curve in the direction sought with a large enough effect; inconclusive = small, poorly fitted or top-dose-only effect, or another doubt; inactive = no such curve, though single readings can be large; an effect the other way counts as inactive or inconclusive; note: nearly all actives have a fitted effect of over 55% in size
Target sequence (P10636 561-689 P618L limits assumed): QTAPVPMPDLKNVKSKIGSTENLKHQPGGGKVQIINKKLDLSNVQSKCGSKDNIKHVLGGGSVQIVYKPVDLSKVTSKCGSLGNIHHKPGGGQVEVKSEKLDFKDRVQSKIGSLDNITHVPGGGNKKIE
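Human K18 P301L fragment (15 uM unlabeled plus 0.24 uM Alexa 594-labeled) in 100 mM sodium acetate pH 7 with compound, aggregation induced by 20 uM heparin for 6 hr at 37 C. ThT (30 uM) added for 1 hr, then Alexa 594 FP read.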
ALDH1A1 inh = qHTS Assay for Inhibitors of Aldehyde Dehydrogenase 1 (ALDH1A1); Aldehyde dehydrogenase 1A1 (Homo sapiens), P00352; Purified ALDH1A1, NADH fluorescence, propionaldehyde substrate; Potency, µM (titrated, usually from 75.3 µM), for inactives: top-dose activity, negative = inhibition, hits mostly inhibitors; actives 7.3% (n = 220,000); AID 1030, 2008;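 note: plate controls were no enzyme wells and a reference inhibitor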
Target sequence (P00352 whole entry, looked up): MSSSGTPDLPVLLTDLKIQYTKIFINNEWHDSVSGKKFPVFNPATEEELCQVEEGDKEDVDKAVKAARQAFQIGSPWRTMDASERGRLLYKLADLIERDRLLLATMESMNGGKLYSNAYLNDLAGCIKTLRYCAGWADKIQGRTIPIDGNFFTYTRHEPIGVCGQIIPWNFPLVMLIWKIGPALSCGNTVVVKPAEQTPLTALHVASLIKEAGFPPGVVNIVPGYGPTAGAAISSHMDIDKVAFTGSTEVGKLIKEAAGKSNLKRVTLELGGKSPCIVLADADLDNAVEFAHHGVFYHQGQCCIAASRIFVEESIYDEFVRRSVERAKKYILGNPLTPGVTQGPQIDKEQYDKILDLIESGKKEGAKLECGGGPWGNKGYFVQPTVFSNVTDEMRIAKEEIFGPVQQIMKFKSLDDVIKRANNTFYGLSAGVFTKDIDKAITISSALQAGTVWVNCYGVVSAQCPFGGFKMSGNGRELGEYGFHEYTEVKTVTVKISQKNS
Tau fibril ThT = qHTS for Inhibitors of Tau Fibril Formation, Thioflavin T Binding | Microtubule-associated protein tau (Homo sapiens), P10636 | recombinant tau K18 P301L, heparin-induced fibrillization, ThT fluorescence | Potency, µM (top dose mostly 57.4 µM), for inactives: top-dose activity, negative = inhibition, actives largely listed as inhibitors | actives 2.1% (n = 270,000) | AID 1460, 2008; active = well fitted curve in the direction sought with a large enough effect; inconclusive = small, poorly fitted or top-dose-only effect, or another doubt; inactive = no such curve, though single readings can be large; an effect the other way counts as inactive or inconclusive; note: nearly all actives have a fitted effect of over 55% in size
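Recombinant human tau K18 fragment […] carrying P301L, 15 uM unlabeled plus 0.24 uM Alexa 594-labeled, was fibrillized with 20 uM heparin in 100 mM sodium acetate pH 7 for 6 hr at 37 C; 30 uM ThT fluorescence read after 1 hr.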
HPGD block = qHTS Assay for Inhibitors of HPGD (15-Hydroxyprostaglandin Dehydrogenase) | Potency, µM, without a hit: at the highest dose activity change, negative = inhibition, usual class: inhibitors | 15-hydroxyprostaglandin dehydrogenase [NAD(+)] (Homo sapiens), P15428 | actives 4.3% (n = 150,000) | purified HPGD, NADH fluorescence kinetic, PGE2 substrate
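NADH formation kinetics: reaction with 30 uM PGE2 and 1 mM NAD+ (final), 20 nM enzyme, Tris-HCl pH 8 with Tween 20, after 15 min compound preincubation at room temperature. Fluorescence change, last versus first of five reads.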
Tau fluor cs = Counterscreen qHTS for Inhibitors of Tau Fibril Formation, Fluorescence Polarization; tau K18 P301L Alexa594 fluorescence, heparin fibrillization; Potency, µM (series often up to 57.7 µM), for the others: at the top dose activity change, negative = decrease; actives 0.93% (n = 280,000); active = well fitted curve in the direction sought with a large enough effect; inconclusive = small, poorly fitted or top-dose-only effect, or another doubt; inactive = no such curve, though single readings can be large; an effect the other way counts as inactive or inconclusive; note: nearly all actives have a fitted effect of over 55% in size
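Human tau K18 P301L (15 uM unlabeled, 0.24 uM Alexa 594-labeled) in 100 mM sodium acetate pH 7 with 20 uM heparin, 6 hr at 37 C. ThT 30 uM added, 1 hr ambient; Alexa 594 FP and total fluorescence read at 555/632 nm.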
KDM4E inh = qHTS Assay for Inhibitors of Human Jumonji Domain Containing 2E (JMJD2E) | JMJD2E catalytic domain, FDH-coupled NADH fluorescence (FDH is formaldehyde dehydrogenase) | Lysine-specific demethylase 4E (Homo sapiens), B2RXH2 | Potency, µM (highest dose often 57.1 µM), for the others: at the top dose activity change, negative = inhibition, most hits filed as inhibitors | actives 1.6% (n = 230,000);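 note: 0% = wells with enzyme and -100% = buffer wells without enzyme; nearly all actives have a fitted effect of over 50% in size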
The depositor's hits bear a star; [ ] = remark or other dose. Rows were chosen to be rich in hits. Some 9.9% of all compounds tested hit in one or more screens of this group. Unless noted, calls come from the whole dose curve; as a rule, active = well fitted inhibition curve with a large enough effect (not every such curve was filed as active); inconclusive = small, poorly fitted or top-dose-only effect, or another doubt; inactive = no such curve, though single readings can be large or run the other way. Unless noted, % is set by controls: 0 for no effect and ±100 for the full control effect; potency is the fitted concentration of half-maximal effect.

What do the screens show for `Cc1cccc(NC(=S)NC(NC(=O)c2ccco2)C(Cl)(Cl)Cl)c1` (centres undefined)?
Tau FP inhib: -13.6%; ALDH1A1 inh: inconclusive; Tau fibril ThT: -13.9%; HPGD block: -20.4%; Tau fluor cs: inconclusive; KDM4E inh: -0.8%

Results for O=c1c2sccc2n(Cc2cc(=O)n3ccccc3n2)c(=O)n1-c1cccc(C(F)(F)F)c1 ?
Tau FP inhib: -5.5%; Tau fibril ThT: -7.9%; Tau fluor cs: -10.4%

Results for CC(C)CC(=O)NC(NC(=S)Nc1sc2c(c1C#N)CCCC2)C(Cl)(Cl)Cl (centres undefined) ?
Tau FP inhib: 4.0%; ALDH1A1 inh: 3.55µM*; Tau fibril ThT: inconclusive; HPGD block: 14.1µM*; Tau fluor cs: inconclusive; KDM4E inh: 5.7%

What do the screens show for `COc1ccc(C(=O)c2ccc(Cl)c([N+](=O)[O-])c2)cc1`?
Tau FP inhib: 4.5%; ALDH1A1 inh: inconclusive; Tau fibril ThT: inconclusive; HPGD block: inconclusive; Tau fluor cs: -28.0%; KDM4E inh: -2.6%

How did COc1ccc(S(=O)(=O)Nc2ccc3c(c2)OCO3)cc1 do in these assays?
Tau FP inhib: inconclusive; ALDH1A1 inh: inconclusive; Tau fibril ThT: -13.8%; HPGD block: -14.8%; Tau fluor cs: -17.7%; KDM4E inh: -8.3%

What do the screens show for `CCC(=O)Nc1cc(C(C)C)c(O)cc1C`?
Tau FP inhib: 3.8%; ALDH1A1 inh: 8.9%; Tau fibril ThT: 1.3%; HPGD block: 1.0%; Tau fluor cs: 3.7%; KDM4E inh: 5.3%

What do the screens show for `COc1ccc(NS(=O)(=O)c2cc(NC(=O)/C=C/c3cccs3)ccc2N2CCOCC2)cc1`?
Tau FP inhib: 3.7%; ALDH1A1 inh: inconclusive; Tau fibril ThT: -9.1%; HPGD block: -19.0%; Tau fluor cs: 15.8µM*[quencher]; KDM4E inh: -20.8%

Results for Cc1ccc(N=c2c([N+](=O)[O-])nn(-c3ccc(Cl)cc3)n2O)cc1C ?
Tau FP inhib: -3.3%; ALDH1A1 inh: -15.9%; Tau fibril ThT: 12.6µM*; Tau fluor cs: inconclusive; KDM4E inh: -14.2%

How did CCOC(=O)c1ccc(Nc2nnc3nc(C)cc(C)n23)cc1 do in these assays?
Tau FP inhib: 3.1%; ALDH1A1 inh: inconclusive; Tau fibril ThT: -1.1%; HPGD block: 22.4µM*; Tau fluor cs: 7.3%; KDM4E inh: 9.0%

What do the screens show for `COc1ccc(-n2c(C)cc(-c3csc(N)n3)c2C)cc1`?
Tau FP inhib: -5.2%; ALDH1A1 inh: 25.1µM*; Tau fibril ThT: inconclusive; HPGD block: -12.5%; Tau fluor cs: inconclusive; KDM4E inh: inconclusive

Results for COc1ccc(NS(=O)(=O)c2ccc3c(c2)n(C)c(=O)n3C)cc1 ?
Tau FP inhib: inconclusive; ALDH1A1 inh: -10.0%; Tau fibril ThT: -3.7%; HPGD block: 15.8µM*; Tau fluor cs: -14.1%; KDM4E inh: 2.8%

Results for O=C(CSc1nnc(-c2ccco2)c(-c2ccco2)n1)c1ccccc1 ?
Tau FP inhib: -7.4%; ALDH1A1 inh: -5.7%; Tau fibril ThT: 9.9%; Tau fluor cs: 7.7%[2.34 µM]; KDM4E inh: -10.7%

Results for COc1ccc(-n2cc(C(=O)N(C)c3cc(C)ccc3OC)c3ccccc3c2=O)cc1 ?
Tau FP inhib: 6.1%; Tau fibril ThT: inconclusive; Tau fluor cs: -6.3%

What do the screens show for `Cc1nnsc1C(=O)Oc1ccc(C(C)C)cc1`?
Tau FP inhib: -0.4%; Tau fibril ThT: inconclusive; Tau fluor cs: -18.6%

How did COc1ncc2nc(CCc3ccccc3)c(=O)n(C)c2n1 do in these assays?
ALDH1A1 inh: inconclusive; HPGD block: -17.8%

What do the screens show for `Cn1c(=O)n(-c2ccc(Br)cc2F)c(=O)c2sc3ccccc3c21`?
Tau FP inhib: -1.2%; Tau fibril ThT: 2.4%; Tau fluor cs: -6.0%

What do the screens show for `O=C(O)c1ccccc1N/N=C\c1ccnc2ccccc12`?
Tau FP inhib: 10.7%; ALDH1A1 inh: inconclusive; Tau fibril ThT: 5.01µM*; HPGD block: 12.6µM*; Tau fluor cs: -23.9%; KDM4E inh: -8.0%

What do the screens show for `COc1cccc(CC(=O)n2nc(N)c3cc4ccc(OC)cc4nc32)c1`?
Tau FP inhib: -1.5%; ALDH1A1 inh: 0.6%; Tau fibril ThT: -9.8%; HPGD block: -16.4%; Tau fluor cs: -23.2%; KDM4E inh: -13.0%

How did Cc1cc(/C=N/Nc2nc(N3CCOCC3)nc(N3CCOCC3)n2)c(C)n1-c1ccccc1 do in these assays?
Tau FP inhib: -9.3%; ALDH1A1 inh: inconclusive; Tau fibril ThT: inconclusive; Tau fluor cs: -18.5%; KDM4E inh: 35.5µM*

How did O=C(NCCc1ccc(Cl)cc1)c1ccc2c(c1)N(Cc1c(F)cccc1Cl)C(=O)CS2 do in these assays?
Tau FP inhib: -10.7%; Tau fibril ThT: 1.6%; Tau fluor cs: -19.7%

Results for Cc1cccc(Nc2nc(N)c([N+](=O)[O-])c(NCc3ccccc3)n2)c1 ?
Tau FP inhib: inconclusive; Tau fibril ThT: inconclusive; Tau fluor cs: inconclusive; KDM4E inh: -5.1%

What do the screens show for `Cc1ccc(N2CCN(C(=O)c3cn(C)c4ccc(S(=O)(=O)N(C)C5CCCCC5)cc4c3=O)CC2C)cc1` (centres undefined)?
Tau FP inhib: -3.2%; Tau fibril ThT: -4.3%; Tau fluor cs: -6.5%

Results for CCc1ccc(Cn2c(CNS(=O)(=O)c3ccc([N+](=O)[O-])cc3)nc3cccnc32)cc1 ?
Tau FP inhib: -3.1%; Tau fibril ThT: 6.0%; Tau fluor cs: -17.7%

What do the screens show for `CCOC(=O)c1ccc(NC(=O)c2c(NCc3sccc3C)sc3c2CCCCC3)cc1`?
Tau FP inhib: -20.7%; Tau fibril ThT: 31.6µM*; Tau fluor cs: -28.4%

What do the screens show for `O=S1(=O)C=C(Sc2nc3ccccc3s2)c2ccccc21`?
Tau FP inhib: inconclusive; ALDH1A1 inh: 14.1µM*; Tau fibril ThT: 10µM*; HPGD block: inconclusive; Tau fluor cs: -13.7%; KDM4E inh: inconclusive

What do the screens show for `Cc1ccc(NC(CNS(=O)(=O)c2ccc(Cl)cc2)c2ccccc2)cc1` (centres undefined)?
Tau FP inhib: 7.1%; ALDH1A1 inh: 7.1%; Tau fibril ThT: 1.0%; HPGD block: -16.3%; Tau fluor cs: 4.47µM*[quencher]; KDM4E inh: -7.2%

How did O=C(c1ccc2c(c1)OCO2)[C@@H]1[C@@H]2C(=O)N(C3CCCCC3)C(=O)[C@@H]2C2c3ccccc3C=CN21 (some centres undefined) do in these assays?
Tau FP inhib: inconclusive; ALDH1A1 inh: 3.55µM*; Tau fibril ThT: 28.2µM*; HPGD block: -14.1%; Tau fluor cs: inconclusive; KDM4E inh: inconclusive
